In the library only some 5.8% were active in any assay of this set; here they are far more common.
TRPV1 agonist: HTS Assay for Compounds that Act as Agonists of the Vanilloid Receptor 1; Transient receptor potential cation channel subfamily V member 1 (Homo sapiens), Q8NER1; TRPV1-expressing cells, Fluo-8 calcium influx, agonist mode; activation, % at 8.33 µM; 320,000 compounds, 0.19% hits; AID 540275, 2011; in the data active = activation above about 80%; inconclusive = between about 30% and that limit; note: 0% is about no effect
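Cells expressing TRPV1 were dye-loaded with Fluo-8 and read kinetically: 10 s baseline, 3 min after compound (agonist portion), then 2 min after EC20 capsaicin (allosteric enhancer portion). Calcium-bound dye fluorescence at 480/520 nm.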
VP16 counter: VP16 counterscreen qHTS for inhibitors of ROR gamma transcriptional activity. Drosophila S2 Gal4-VP16 UAS-luciferase, luminescence, 20 h. Potency, µM (top dose mostly 53.6 µM), for the others: at the top dose activity, negative = inhibition, most hits filed as inhibitors. 310,000 compounds, 3.5% hits. AID 2546, 2010;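 note: Gal4-VP16 expression switched on by copper sulfate through the metallothionein promoter; potency is the fitted concentration of half-maximal effect; % is set by controls: 0 for no effect and ±100 for the full control effect; nearly all actives have a fitted effect of over 50% in size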
uPA surface inh: qHTS for Inhibitors of Cell Surface uPA Generation. cell surface uPA generation assay, qHTS. Potency, µM (series often up to 38.3 µM), without a hit: at the highest dose activity change, negative = inhibition, most hits filed as inhibitors. 330,000 compounds, 0.31% hits; active = well fitted inhibition curve with a large enough effect; inconclusive = small, poorly fitted or top-dose-only effect; inactive = no such curve, though single readings can be large or run the other way; tested in mouse RAW 264.7 cells; note: potency is the fitted concentration of half-maximal effect; % is set by controls: 0 for no effect and ±100 for the full control effect; nearly all actives have a fitted effect of over 55% in size
TRPV1 potentiator: HTS Assay for Compounds that Act as Potentiators of the Vanilloid Receptor 1; AID 540277, 2011; Transient receptor potential cation channel subfamily V member 1 (Homo sapiens), Q8NER1; TRPV1-expressing cells, Fluo-8 calcium influx, capsaicin EC20 potentiation; potentiation, % at 8.33 µM; 320,000 compounds, 0.02% hits; in the data active = potentiation above about 80%; inconclusive = between about 30% and that limit; note: 0% is about no effect
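Cells expressing TRPV1 were dye-loaded with Fluo-8 and read kinetically: 10 s baseline, 3 min after compound (agonist portion), then 2 min after EC20 capsaicin (allosteric enhancer portion). Calcium-bound dye fluorescence at 480/520 nm.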
RORg inh: qHTS for inhibitors of ROR gamma transcriptional activity | Nuclear receptor ROR-gamma (Mus musculus), P51450 | Drosophila S2 Gal4-RORgamma UAS-luciferase reporter, 20 h | Potency, µM (series often up to 53.6 µM), inactives show at the top dose activity change, negative = inhibition, usual class: inhibitors | 310,000 compounds, 5.4% hits | AID 2551, 2010; note: potency is the fitted concentration of half-maximal effect; % is set by controls: 0 for no effect and ±100 for the full control effect; nearly all actives have a fitted effect of over 60% in size
Target sequence (P51450 whole entry, looked up, the tested form may be a part): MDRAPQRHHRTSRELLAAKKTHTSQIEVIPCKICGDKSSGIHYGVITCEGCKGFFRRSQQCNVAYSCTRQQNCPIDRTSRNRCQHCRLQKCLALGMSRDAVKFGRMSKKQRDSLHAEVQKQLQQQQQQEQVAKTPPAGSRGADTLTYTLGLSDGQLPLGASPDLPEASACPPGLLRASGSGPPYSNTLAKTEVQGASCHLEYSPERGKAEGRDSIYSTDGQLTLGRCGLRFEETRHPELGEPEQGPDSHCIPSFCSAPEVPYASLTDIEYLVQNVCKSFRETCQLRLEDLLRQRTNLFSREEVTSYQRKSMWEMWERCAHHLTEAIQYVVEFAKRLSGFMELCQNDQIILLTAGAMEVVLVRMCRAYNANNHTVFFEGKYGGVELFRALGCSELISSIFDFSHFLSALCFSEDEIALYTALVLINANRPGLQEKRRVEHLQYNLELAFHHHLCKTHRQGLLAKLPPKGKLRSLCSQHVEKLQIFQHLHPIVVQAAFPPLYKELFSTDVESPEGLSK
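Drosophila Schneider cells stably carrying a metallothionein-driven Gal4 DBD–ROR gamma fusion and a UAS-Photinus luciferase reporter were exposed to compound for 1 hr, then induced with copper sulfate (700 uM final) for 20 hr at ambient temperature before luminescence reading.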
Active calls of the source: *; [ ] = remark or other dose. Unless noted, calls come from the whole dose curve; as a rule, active = well fitted curve in the direction sought with a large enough effect; inconclusive = small, poorly fitted or top-dose-only effect, or another doubt; inactive = no such curve, though single readings can be large; an effect the other way counts as inactive or inconclusive.

What do the screens show for `O=C(COC(=O)c1cc(=O)[nH]c2ccccc12)NCc1ccccc1Cl`?
uPA surface inh: -23%

How did O=C(Nc1ccc(F)cc1F)c1ccc2c(c1)[nH]c(=O)n2Cc1ccc(F)cc1 do in these assays?
TRPV1 agonist: -2; VP16 counter: -4%; uPA surface inh: -6%; TRPV1 potentiator: 3; RORg inh: inconclusive

How did CC(=O)N(c1ccccc1C)C1CCCC1 do in these assays?
TRPV1 agonist: 3; VP16 counter: -7%; uPA surface inh: 1%; TRPV1 potentiator: -4; RORg inh: -26%

How did COC(=O)c1cccc(NC(=O)CSc2nc(O)c(-c3ccccc3)c(=O)[nH]2)c1 do in these assays?
TRPV1 agonist: 0; VP16 counter: -7%; uPA surface inh: 13%; TRPV1 potentiator: 5; RORg inh: 7%

How did CC(=O)Oc1ccc(C(=O)Nc2ccc(C3(C#N)CCCC3)cc2)cc1 do in these assays?
TRPV1 agonist: 0; VP16 counter: 0.4µM*; uPA surface inh: 10µM*; TRPV1 potentiator: 86*; RORg inh: 0.35µM*

What do the screens show for `Cc1cc(C)nc(-n2nc(C)cc2NC(=O)CNCc2ccccc2)n1`?
TRPV1 agonist: 0; VP16 counter: inconclusive; uPA surface inh: 0%; TRPV1 potentiator: 6; RORg inh: 5.6µM*

What do the screens show for `CCOc1ccccc1-c1cc(-c2n[nH]c(=S)n2CC)c2ccccc2n1`?
TRPV1 agonist: 14; VP16 counter: -16%; uPA surface inh: 8%; TRPV1 potentiator: -5; RORg inh: 5.6µM*

What do the screens show for `CN(Cc1c(C(=O)N/N=C/c2cccs2)nnn1-c1nonc1N)c1ccccc1`?
TRPV1 agonist: inconclusive; VP16 counter: inconclusive; uPA surface inh: 2%; TRPV1 potentiator: -10; RORg inh: 5.6µM*

Results for COc1ccc(-c2n[nH]c(C)c2-c2cscn2)c(O)c1 ?
TRPV1 agonist: 2; VP16 counter: -26%; uPA surface inh: 5%; TRPV1 potentiator: -16; RORg inh: inconclusive

What do the screens show for `Cc1cc(C)c2c(NC(=S)NC(=O)c3ccccc3)nn(C)c2n1`?
TRPV1 agonist: 9; VP16 counter: 5µM*; uPA surface inh: 2%; TRPV1 potentiator: 16; RORg inh: 1.4µM*

How did CNc1snc(C)c1C(=O)OCC(=O)N(C)Cc1ccccc1 do in these assays?
TRPV1 agonist: 1; uPA surface inh: -28%; TRPV1 potentiator: 5

How did N=C1/C(=C/c2cccn2Cc2ccc(Cl)cc2)C(=O)N=C2SC=CN12 do in these assays?
TRPV1 agonist: 10; VP16 counter: 5µM*; uPA surface inh: -2%; TRPV1 potentiator: -12; RORg inh: 4µM*

How did Nc1c(-c2ccccc2)cnc2cc(-c3ccccc3)nn12 do in these assays?
TRPV1 agonist: inconclusive; VP16 counter: inconclusive; uPA surface inh: inconclusive; TRPV1 potentiator: -5; RORg inh: 2.8µM*

How did CC(=O)Nc1ccc(C(=O)COC(=O)c2ccco2)c(F)c1 do in these assays?
TRPV1 agonist: 2; uPA surface inh: -56%; TRPV1 potentiator: -6

What do the screens show for `Cc1ccc(-c2cc(C(=O)N/N=C/C=C/c3ccccc3)n[nH]2)s1`?
TRPV1 agonist: 2; VP16 counter: 7.1µM*; uPA surface inh: -20%; TRPV1 potentiator: 6; RORg inh: 4µM*

How did CN(C)c1ccc(N=Nc2nc3ccccc3n2C)cc1 do in these assays?
TRPV1 agonist: 11; VP16 counter: 1.3µM*; uPA surface inh: inconclusive; TRPV1 potentiator: -10; RORg inh: 0.4µM*

How did COC(=O)C1=C(C(=O)OC)SC2(S1)C(C(=O)OC)=C(C(=O)OC)SC1=C2c2cccc(C)c2NC1(C)C do in these assays?
TRPV1 agonist: -3; VP16 counter: inconclusive; uPA surface inh: -10%; TRPV1 potentiator: 6; RORg inh: 5.6µM*

Results for C/C(=N\Nc1ncc(Cl)cc1Cl)c1ccccn1 ?
TRPV1 agonist: 3; VP16 counter: 14µM*; uPA surface inh: -3%; TRPV1 potentiator: 4; RORg inh: 0.71µM*

What do the screens show for `COc1cccc(OC)c1OCC(=O)Nc1ccc(S(=O)(=O)N2CCCC2)cc1`?
uPA surface inh: -8%

What do the screens show for `Cc1ccc(Cl)cc1NC(=S)NN`?
TRPV1 agonist: -4; VP16 counter: inconclusive; uPA surface inh: inconclusive; TRPV1 potentiator: 15; RORg inh: 8.9µM*

How did CCOc1ccccc1NC(=S)N(CCCN1CCOCC1)Cc1cn(C)c2ccccc12 do in these assays?
TRPV1 agonist: -4; VP16 counter: inconclusive; uPA surface inh: -5%; TRPV1 potentiator: 30; RORg inh: 11µM*

What do the screens show for `O=C(N/N=C/c1ccc(-c2cccc([N+](=O)[O-])c2)o1)c1cccs1`?
TRPV1 agonist: -1; VP16 counter: inconclusive; uPA surface inh: 2%; TRPV1 potentiator: 3; RORg inh: 10µM*

How did COc1ccc(C2=N[C@H](c3ccccc3)CO2)cc1 do in these assays?
VP16 counter: -6%[96.6 µM]; RORg inh: 16µM*

Results for COc1ccccc1NC(=S)NC(NC(=O)C(C)C)C(Cl)(Cl)Cl (stereo unspecified) ?
TRPV1 agonist: 9; VP16 counter: -5%; uPA surface inh: 0%; TRPV1 potentiator: -16; RORg inh: -5%

Results for Cc1ccc(Cc2cnc(N3C(=N)SC(C)C3=O)s2)cc1 (stereo unspecified) ?
TRPV1 agonist: 20; VP16 counter: 3.2µM*; uPA surface inh: -2%; TRPV1 potentiator: -7; RORg inh: 5µM*

What do the screens show for `Cc1ccc2c(c1)C(=O)C1(O)CCN(c3ccccc3)C1=N2` (stereo unspecified)?
VP16 counter: 3%; RORg inh: 29%

How did CCN1c2ccccc2-c2nc3ccccc3n2C1c1cccs1 (stereo unspecified) do in these assays?
TRPV1 agonist: inconclusive; VP16 counter: inconclusive; uPA surface inh: 0%; TRPV1 potentiator: -15; RORg inh: 13µM*

How did COc1ccc(C(=O)NC(C)c2nc3ccccc3[nH]2)cc1OC (stereo unspecified) do in these assays?
TRPV1 agonist: 1; VP16 counter: -4%; uPA surface inh: 4%; TRPV1 potentiator: -2; RORg inh: -8%

What do the screens show for `O=C(CC(C(=O)O)c1ccc(Cl)cc1)c1ccccc1` (stereo unspecified)?
TRPV1 agonist: 0; VP16 counter: -6%; uPA surface inh: 0%; TRPV1 potentiator: -2; RORg inh: 20%

How did COc1ccc(C(=O)Nc2cccnc2Cl)cc1OC do in these assays?
TRPV1 agonist: -1; VP16 counter: 2%; uPA surface inh: -5%; TRPV1 potentiator: 4; RORg inh: -9%

What do the screens show for `Cc1cccnc1NC(=S)NC(=O)c1oc2ccccc2c1C`?
TRPV1 agonist: 4; VP16 counter: 6.3µM*; uPA surface inh: -4%; TRPV1 potentiator: -2; RORg inh: 2µM*

Screens as filed in PubChem BioAssay.
